Data on seven compounds can be found in PubChem BioAssay.

Broadly, the inhibition is the drop in the measured response relative to a control, in per cent.

Assay [1] concerns TRPC4 beta (transient receptor potential cation channel C4), mouse. Put plainly: activators of mouse TRPC4 channel, confirmation, cell-based, Fluo4 calcium, HEK293 TRPC4beta/mu-opioid, duplicates, 10 µM (AID 2426;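 active = fluorescence ratio normalized to control raised more than 50% in primary screen plus both repeat runs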). Particulars: Fluo4 calcium fluorescence, at 10 µM; stronger effect = higher value.
The test system of assay [2] is transient receptor potential cation channel C4 beta (TRPC4), mouse. In words: activators of mouse TRPC4 channel, confirmation, cell-based, second round, Fluo4, HEK293 TRPC4beta/mu-opioid, 1 µM (AID 2461;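 active = primary screen active and over 50% activation in each of two duplicate runs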). Particulars: Fluo4 calcium fluorescence, at 1 µM; stronger effect = higher value.
Assay [3] has as its system TRPC4 (transient receptor potential cation channel C4 beta), mouse. In words: positive allosteric modulators of mouse TRPC4, confirmation, cell-based, second round, Fluo-4, HEK293 TRPC4beta/mu-opioid, 1 µM (AID 2554;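 active = primary screen hit whose fluorescence ratio, in both repeats, exceeds the weak agonist control mean by 3 SD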). Particulars: DAMGO EC20, Fluo-4 calcium flux, at 1 µM; stronger effect = higher value.
For assay [4], the system named is TRPC4 beta (transient receptor potential cation channel C4), mouse. Put plainly: positive allosteric modulators of mouse TRPC4, confirmation, cell-based, Fluo-4, HEK293 TRPC4beta/mu-opioid (AID 2555;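 active = primary screen hit whose calcium fluorescence ratio, in both repeats, exceeds the weak agonist control mean by 3 SD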). Particulars: DAMGO EC20, Fluo-4 calcium flux, at 10 µM; stronger effect = higher value. A general note: Calcium assays in cells follow changes in intracellular calcium, usually with a dye or a luminescent sensor.

Assay [5] concerns the target Short transient receptor potential channel 4 (Mus musculus) (UniProt Q9QUQ5). Put plainly: inhibitors of mouse TRPC4 channel, confirmation, cell-based, Fluo4, HEK293 TRPC4beta/mu-opioid (AID 2636). Particulars: DAMGO, Fluo4 calcium flux, at 10 µM; stronger effect = higher value.
The target is the same in assay [6]. In words: inhibitors of mouse TRPC4 channel, confirmation, cell-based, second round, Fluo4, HEK293 TRPC4beta/mu-opioid, 1 µM (AID 2637;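 active = calcium signal ratio cut to more than 3 SD under the fully stimulated control mean yet still positive, in both repeats and the primary screen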;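 for inhibition: percent of integrated ratio relative to wells lacking test compound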). As to conditions: Fluo4 calcium flux, DAMGO, at 1 µM; stronger effect = higher value.
Assay [7] shares this target. In words: mouse TRPC4 channel activators, dose response, cell-based, HEK293 TRPC4/mu-opioid, Fluo-4 calcium (AID 434937;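 active = primary screen activator hit with a dose response curve and TRPC4 channel activation at any tested dose; inactive = no activation, no dose response, or not a primary hit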).
The target is the same in assay [8]. In words: TRPC4 positive allosteric modulators, dose response, cell-based, HEK293 TRPC4/mu-opioid, Fluo-4 calcium, EC20 DAMGO (AID 434941;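 active = earlier screen potentiator hit that boosts the TRPC4 ion channel at some dose, with a dose response; inactive = no potentiation, no dose response, or not a prior hit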;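 note: calcium entry triggered by an EC20 dose of DAMGO at the co-expressed mu-opioid receptor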).
In assay [9] the target is Short transient receptor potential channel 6 (Mus musculus) (UniProt Q61143). Put plainly: inhibition of mouse TRPC6 channel, confirmation, selectivity assay for TRPC4 inhibitor project, cell-based, HEK293, membrane potential dye, duplicate (AID 434948;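 active = active in primary screen and both duplicates, each dropping signal beyond three positive-control SD with fluorescence still positive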). Particulars: HEK293 TRPC6, membrane potential dye fluorescence, at 10 µM, stimulated with maximal-effect acetylcholine; stronger effect = higher value.
Short transient receptor potential channel 6 (Mus musculus), sequence (Q61143 whole entry, looked up): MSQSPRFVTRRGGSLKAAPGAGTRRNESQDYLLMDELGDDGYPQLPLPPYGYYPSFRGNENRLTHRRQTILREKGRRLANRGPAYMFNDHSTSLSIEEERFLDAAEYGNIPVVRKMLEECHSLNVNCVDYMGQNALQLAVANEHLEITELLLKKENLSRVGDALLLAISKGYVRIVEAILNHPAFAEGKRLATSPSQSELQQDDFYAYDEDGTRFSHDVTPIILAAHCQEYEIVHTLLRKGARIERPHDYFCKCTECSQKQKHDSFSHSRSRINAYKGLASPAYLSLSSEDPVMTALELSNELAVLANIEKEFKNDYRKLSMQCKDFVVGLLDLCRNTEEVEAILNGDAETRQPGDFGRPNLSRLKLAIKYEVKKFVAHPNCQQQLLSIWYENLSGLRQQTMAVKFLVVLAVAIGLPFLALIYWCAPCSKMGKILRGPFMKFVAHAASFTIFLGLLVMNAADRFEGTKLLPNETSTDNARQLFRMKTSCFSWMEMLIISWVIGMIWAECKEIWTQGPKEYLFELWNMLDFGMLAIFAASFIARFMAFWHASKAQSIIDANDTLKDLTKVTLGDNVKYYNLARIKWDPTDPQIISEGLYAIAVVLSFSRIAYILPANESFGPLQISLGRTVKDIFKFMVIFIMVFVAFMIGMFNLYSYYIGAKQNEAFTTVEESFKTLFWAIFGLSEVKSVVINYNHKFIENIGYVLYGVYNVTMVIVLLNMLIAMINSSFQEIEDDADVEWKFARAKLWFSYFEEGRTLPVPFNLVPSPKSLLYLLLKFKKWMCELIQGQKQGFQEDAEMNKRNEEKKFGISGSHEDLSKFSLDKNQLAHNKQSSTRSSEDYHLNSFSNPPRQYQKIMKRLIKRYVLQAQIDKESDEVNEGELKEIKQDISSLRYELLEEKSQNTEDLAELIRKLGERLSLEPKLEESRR

The target is the same in assay [10]. In words: activation of mouse TRPC6 channel, confirmation, selectivity assay for TRPC4 activator project, cell-based, HEK293, membrane potential dye, duplicate (AID 434950;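 active = membrane potential signal rise above negative control mean plus 3 SD in both duplicates, also active in the earlier TRPC4 screen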). As to conditions: HEK293 TRPC6, membrane potential fluorescence, at 10 µM; stronger effect = higher value.
The target is the same in assay [11]. Put plainly: TRPC6 potentiation by TRPC4 potentiator hits, confirmation, selectivity assay for TRPC4 potentiator project, HEK293 cells, membrane potential dye, duplicate (AID 434952;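 active = compound raising the membrane signal above positive-control mean plus 3 SD in both repeats, and a primary screen hit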). Particulars: HEK293 TRPC6, membrane potential dye fluorescence, at 10 µM, maximal acetylcholine added after compound; stronger effect = higher value.
The target in assay [12] is Short transient receptor potential channel 4 (Mus musculus) (UniProt Q9QUQ5). In words: calcium flux activators in TRPC4/5HT1a cells, counter-screen for TRPC4 activator project, cell-based, second counter screen, HEK293 TRPC4/5HT1a, Fluo-4 (AID 434977;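 active = calcium signal rise above buffer-control mean plus 5 SD in both duplicates, and also a hit in the primary screen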). Particulars: Fluo-4 calcium flux, at 10 µM; stronger effect = higher value.
Short transient receptor potential channel 4 (Mus musculus), sequence (Q9QUQ5 whole entry, looked up): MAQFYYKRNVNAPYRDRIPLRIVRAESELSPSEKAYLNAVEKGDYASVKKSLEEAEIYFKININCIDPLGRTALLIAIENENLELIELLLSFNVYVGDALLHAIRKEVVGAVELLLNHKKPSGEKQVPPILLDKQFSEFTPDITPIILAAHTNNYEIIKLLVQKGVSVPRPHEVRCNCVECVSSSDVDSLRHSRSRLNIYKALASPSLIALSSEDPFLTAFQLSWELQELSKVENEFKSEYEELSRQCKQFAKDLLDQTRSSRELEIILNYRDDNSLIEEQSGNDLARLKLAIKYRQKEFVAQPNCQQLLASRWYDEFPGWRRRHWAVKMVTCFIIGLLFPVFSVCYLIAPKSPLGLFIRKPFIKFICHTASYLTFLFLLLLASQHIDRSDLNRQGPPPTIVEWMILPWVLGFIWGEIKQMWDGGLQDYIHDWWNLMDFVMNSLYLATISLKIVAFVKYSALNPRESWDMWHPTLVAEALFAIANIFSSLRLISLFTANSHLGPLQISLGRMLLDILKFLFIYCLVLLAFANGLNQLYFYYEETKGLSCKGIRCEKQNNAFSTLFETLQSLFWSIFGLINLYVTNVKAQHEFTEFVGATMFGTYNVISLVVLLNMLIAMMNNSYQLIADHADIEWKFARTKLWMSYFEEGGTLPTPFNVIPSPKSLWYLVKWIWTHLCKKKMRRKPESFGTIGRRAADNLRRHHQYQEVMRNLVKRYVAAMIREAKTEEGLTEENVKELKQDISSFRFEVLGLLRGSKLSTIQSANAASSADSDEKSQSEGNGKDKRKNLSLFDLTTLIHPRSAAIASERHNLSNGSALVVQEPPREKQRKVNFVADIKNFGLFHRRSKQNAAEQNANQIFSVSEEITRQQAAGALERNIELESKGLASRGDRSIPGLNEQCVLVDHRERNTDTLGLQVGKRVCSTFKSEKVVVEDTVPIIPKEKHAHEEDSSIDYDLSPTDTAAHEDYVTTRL
Assay [13] is described as follows: calcium flux inhibitors in TRPC4/5HT1a cells, confirmation, counter-screen for TRPC4 inhibitor project, cell-based, second counter screen, HEK293 TRPC4/5HT1a, Fluo-4 (AID 434978;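 active = primary screen active whose calcium signal fell more than 3 SD beyond the full-serotonin control mean in both duplicate plates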;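 for outcome: serotonin given first at submaximal then at maximal dose after compound preincubation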). As to conditions: Fluo-4 calcium flux, at 10 µM, serotonin added to trigger calcium flux; stronger effect = higher value.
Assay [14] concerns TRPC4 (mouse), co-expressed with 5HT1a in HEK293. In words: calcium flux potentiators in TRPC4/5HT1a cells, confirmation, counter-screen for TRPC4 potentiator project, cell-based, second counter screen, HEK293 TRPC4/5HT1a, Fluo-4 (AID 434979;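 active = signal rise over 3 SD above mean of control wells given weak agonist, in both repeats and first screen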). As to conditions: Fluo-4 calcium flux, at 10 µM, serotonin added at its EC20 dose; stronger effect = higher value.
The nature of assay [15]: calcium flux activation in mu-opioid HEK293 cells, confirmation, counter-screen for TRPC4 activator project, cell-based, HEK293 mu-opioid receptor line (AID 449723;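 active = hit in primary screen, with calcium signal over 5 SD above buffer well mean in both duplicates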;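 note: counter screen cells carry the mu-opioid receptor alone and lack TRPC4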). Particulars: Fluo-4 calcium fluorescence, at 10 µM; stronger effect = higher value.
The nature of assay [16]: calcium flux enhancement in mu-opioid HEK293 cells, confirmation, counter-screen for TRPC4 allosteric potentiator project, cell-based, HEK293 mu-opioid receptor line (AID 449724;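 active = calcium signal rise more than 3 SD above the low-dose agonist control mean, in both duplicate plates and the primary screen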;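 note: HEK293 cells carrying mu-opioid receptor only with no TRPC4 channel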). Particulars: Fluo-4 calcium flux, at 10 µM, compound added before EC20 DAMGO stimulus; stronger effect = higher value.
Assay [17] can be described thus: thallium flux activation in parental CHO cells, counter-screen for KCNQ1 potentiator project (AID 493006;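 active = duplicate-averaged activation above buffer control mean plus 5 SD of those controls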;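 for activation: fluorescence ratio of max minus min over baseline after K+ and Tl+ depolarization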). As to conditions: parental CHO-K1 cells, FluxOR thallium flux, at 10 µM; stronger effect = higher value. In general terms: Counterscreens check selectivity or assay interference.
For assay [18], the target named is Potassium voltage-gated channel subfamily KQT member 1 (Homo sapiens) (UniProt P51787). In words: KCNQ1 potassium channel potentiators, confirmation, FluxOR thallium flux, CHO cells, duplicates (AID 493007;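 active = potentiation averaged over duplicate wells exceeding buffer-only control mean by more than 3 SD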;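 for outcome: cells depolarized by a potassium plus thallium sulfate stimulus after compound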;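 for potentiation: 0% = buffer-only wells and 100% = R-L3 activator control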). As to conditions: KCNQ1 cell line, FluxOR thallium flux fluorescence, at 10 µM; stronger effect = higher value, % of reference activator effect, buffer zero.
Potassium voltage-gated channel subfamily KQT member 1 (Homo sapiens), sequence (P51787 whole entry, looked up): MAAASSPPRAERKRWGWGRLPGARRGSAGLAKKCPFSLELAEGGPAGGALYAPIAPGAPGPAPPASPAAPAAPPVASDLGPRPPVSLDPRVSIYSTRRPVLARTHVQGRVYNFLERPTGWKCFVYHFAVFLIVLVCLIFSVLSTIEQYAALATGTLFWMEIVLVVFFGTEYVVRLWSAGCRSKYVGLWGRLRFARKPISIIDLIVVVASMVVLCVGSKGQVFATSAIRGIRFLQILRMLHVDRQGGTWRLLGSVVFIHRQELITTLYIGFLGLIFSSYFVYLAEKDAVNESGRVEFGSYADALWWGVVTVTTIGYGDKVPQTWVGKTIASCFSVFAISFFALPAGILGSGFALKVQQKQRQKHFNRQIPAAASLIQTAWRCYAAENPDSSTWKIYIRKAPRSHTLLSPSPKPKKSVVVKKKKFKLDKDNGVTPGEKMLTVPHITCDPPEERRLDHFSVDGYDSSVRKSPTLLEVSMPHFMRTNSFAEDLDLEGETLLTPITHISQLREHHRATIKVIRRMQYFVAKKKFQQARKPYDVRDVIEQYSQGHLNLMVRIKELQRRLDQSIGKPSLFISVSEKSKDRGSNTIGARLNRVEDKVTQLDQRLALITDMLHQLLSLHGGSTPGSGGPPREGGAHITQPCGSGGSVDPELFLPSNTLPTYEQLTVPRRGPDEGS
Assay [19] has as its target Potassium voltage-gated channel subfamily KQT member 2 (Rattus norvegicus) (UniProt O88943). In words: rat KCNQ2 channel potentiation, selectivity assay for KCNQ1 potentiator project, KCNQ2-CHO-K1 cells (AID 493009;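 active = mean duplicate potentiation above the buffer control mean plus 5 SD of buffer wells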;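 note: assay conditions were tuned for KCNQ1 rather than KCNQ2 modulators; signal is max minus min fluorescence divided by baseline after thallium stimulus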). Particulars: FluxOR thallium flux fluorescence, at 10 µM; stronger effect = higher value, scaled: buffer 0, activator control 100.
Assay [20] concerns the target Short transient receptor potential channel 4 (Mus musculus) (UniProt Q9QUQ5). Put plainly: mouse TRPC4 channel inhibitors, dose response, cell-based, HEK293 TRPC4/mu-opioid, Fluo-4 calcium (AID 434942;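 active = primary screen inhibitor hit that blocks the TRPC4 channel at some tested dose, yielding a dose curve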).

For some of these results: Results with a measured potency or affinity are listed apart. The source made the active and inactive calls.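 Rule for the calls, unless noted: active = calcium signal cut by more than 3 SD below the full-agonist control yet still positive, in both repeats and the earlier primary screen; inactive = the rest.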

Potassium voltage-gated channel subfamily KQT member 2 (Rattus norvegicus), sequence (O88943 whole entry, looked up): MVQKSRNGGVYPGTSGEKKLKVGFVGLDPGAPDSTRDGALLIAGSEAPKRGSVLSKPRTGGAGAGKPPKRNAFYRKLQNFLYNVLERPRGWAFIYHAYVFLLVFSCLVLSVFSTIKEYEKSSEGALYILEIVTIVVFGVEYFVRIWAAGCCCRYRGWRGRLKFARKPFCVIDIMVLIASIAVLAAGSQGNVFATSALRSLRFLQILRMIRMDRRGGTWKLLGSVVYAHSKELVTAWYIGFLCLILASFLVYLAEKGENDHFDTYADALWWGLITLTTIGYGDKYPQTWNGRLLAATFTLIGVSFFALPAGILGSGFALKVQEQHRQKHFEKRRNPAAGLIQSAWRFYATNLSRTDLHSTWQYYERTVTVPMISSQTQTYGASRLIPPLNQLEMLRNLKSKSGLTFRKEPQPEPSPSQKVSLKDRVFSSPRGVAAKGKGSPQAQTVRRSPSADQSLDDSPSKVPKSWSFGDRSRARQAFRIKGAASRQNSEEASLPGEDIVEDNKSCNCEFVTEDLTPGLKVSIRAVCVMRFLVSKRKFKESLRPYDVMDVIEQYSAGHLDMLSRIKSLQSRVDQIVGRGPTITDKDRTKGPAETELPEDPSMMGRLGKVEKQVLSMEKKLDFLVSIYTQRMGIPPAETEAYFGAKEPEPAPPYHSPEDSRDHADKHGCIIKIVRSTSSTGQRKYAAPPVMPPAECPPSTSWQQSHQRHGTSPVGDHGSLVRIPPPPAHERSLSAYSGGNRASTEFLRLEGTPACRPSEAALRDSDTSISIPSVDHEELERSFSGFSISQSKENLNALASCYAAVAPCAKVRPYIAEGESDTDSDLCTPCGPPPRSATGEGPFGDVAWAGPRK

On to `S=c1[nH]nc(-c2cc3c(s2)-c2ccccc2CC3)o1`, for which the result in [1], in assay [2], in assay [3], in assay [4], in assay [6] and in assay [7] was inactive. Moreover, the outcome in [8], in assay [9], in assay [10], in assay [11], in assay [12] and in [14] was inactive. In addition, the outcome in assay [15] and in assay [16] was inactive. Further, the results for the inhibition in [5] and in assay [13] were 97% (active) and 32.1% (active), respectively. The activation in assay [17] is 810% (active). Further, the results for the potentiation in assay [18] and in assay [19] were 241% (active) and 809% (active), respectively.

`CCCCN(C)CCNC(=O)c1cc2c(-c3cccc(OC)c3)nn(C)c2s1`: the outcome in [1], in assay [2], in assay [3], in assay [4], in [5] and in assay [6] was inactive. Besides, the result in [7], in assay [20], in assay [9], in assay [10], in assay [11] and in assay [12] was inactive. Besides, the result in [13], in assay [15] and in assay [16] was inactive. The potentiation in assay [14] was 39.5% (active).

Turning to `Cc1nc2c3cc(Cl)ccc3n(CCN3CCCCC3)c2s1`, the result in assay [1], in [2], in assay [3], in [4], in [6] and in [7] was inactive. Also, the outcome in assay [8], in [10], in assay [11], in [12], in assay [14] and in assay [15] was inactive. In addition, the outcome in assay [16], in [17], in [18] and in [19] was inactive. In addition, the results for the inhibition in assay [5], in assay [9] and in assay [13] were 72% (active), 39.5% (active) and 28.7% (active), respectively.

As for `CCCC1(c2ccccc2)NC(=O)N(CC(=O)c2[nH]c(C)c(C(=O)OCC)c2C)C1=O` (configuration not stated), the result in assay [1], in [2], in assay [3], in assay [5], in assay [6] and in assay [7] was inactive. The result in assay [20], in [9], in assay [10], in assay [11], in assay [12] and in assay [13] was inactive. Moreover, the outcome in [15] and in assay [16] was inactive. In addition, the values for the potentiation in [4] and in [14] were 18% (active) and 35.6% (active), respectively.

On to `Brc1ccccc1CN1CCN(Cc2c[nH]c3ccccc23)CC1`, for which the result in assay [1], in assay [2], in [3], in assay [4], in [6] and in assay [7] was inactive. Also, the outcome in [8], in assay [10], in assay [11], in assay [12], in [14] and in [15] was inactive. In addition, the result in assay [16], in assay [17], in [18] and in assay [19] was inactive. The inhibition in assay [5] was 78% (active); in assay [9], 55.5% (active); in assay [13] it was 41.8% (active).

For the compound `C=CCSc1nc2c(c(=O)[nH]c(=O)n2C)n1C/C=C(/C)Cl`, the outcome in assay [1], in [2], in assay [3], in assay [4], in assay [7] and in assay [8] was inactive. The compound was called inactive in assay [9], in assay [10], in assay [11], in [12], in assay [14] and in [15]. Further, the outcome in assay [16], in assay [17], in [18] and in assay [19] was inactive. Besides, the values for the inhibition in [5], in assay [6] and in assay [13] were 85% (active), 57% (active) and 32.5% (active), respectively.

Consider `Cc1cc(C)cc(N/C(N)=N/c2nc(C)cc(C)n2)c1`, for which the result in assay [1], in assay [2], in assay [3], in [4], in assay [6] and in assay [7] was inactive. The result in assay [8], in [9], in assay [10], in assay [11], in assay [12] and in assay [14] was inactive. The result in assay [15], in assay [16], in assay [17], in assay [18] and in assay [19] was inactive. Further, the inhibition was 100% (active) in assay [5] and 30.2% (active) in assay [13].
